Reference: PubChem BioAssay
Results filed as inconclusive are left out. Active and inactive are the calls of the source.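 Rule for the calls, unless noted: active = normalized viability below 100% at a tested concentration; inactive = the rest.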

How the values were obtained:
[1] = viability loss in pontine glioma line – cell-based, SU-DIPG-XIII, MIPE5.0, CellTiter-Glo, qHTS, dose response (AID 1347064; cut-off not given, nearly all actives have AC50 up to about 23 µM); details: CellTiter-Glo ATP luminescence
[2] = viability loss in pontine glioma line – cell-based, SU-DIPG-XXV, MIPE5.0, CellTiter-Glo, qHTS, dose response (AID 1347065; cut-off not given, nearly all actives have AC50 up to about 26 µM;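 note: cells exposed to compound for 48 hours before ATP readout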); details: CellTiter-Glo ATP luminescence
[3] = JHH-DIPG-1 glioma cell viability, MIPE5.0 library, CellTiter-Glo luminescence, qHTS (AID 1347067; cut-off not given, nearly all actives have AC50 up to about 26 µM;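 note: cells exposed to compound for 48 hours before readout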); details: JHH-DIPG-1 glioma viability, CellTiter-Glo ATP luminescence
[4] = growth inhibition of DIPG cells – cell-based, MIPE4.0 library, CellTiter-Glo luminescence, qHTS (AID 1347066; cut-off not given, nearly all actives have AC50 up to about 30 µM;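 note: cells exposed to compound for 48 hours before readout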); details: SU-DIPG-VI viability, CellTiter-Glo ATP luminescence
[5] = growth inhibition of DIPG cells – cell-based, MIPE5.0 library, qHTS (AID 1347068; cut-off not given, nearly all actives have IC50 up to about 30 µM); details: SU-DIPG-XXV viability
[6] = viability loss with induced miR-34 in A549 – imaging, A549 dox-inducible miR-34, nuclei and caspase counts, primary screen (AID 1347080;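 active = compounds whose cell count with miR-34 switched on is under 0.7 times the count with it off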); details: A549 miR-34 inducible, Hoechst nuclei count, 48 h
[7] = compounds altering HSF1 focus formation in cells – imaging, Selleck Cancer Library (AID 1347162; in the data active = plate-normalised HSF1 focus index below about 0.46); details: human cells, HSF1 nuclear foci imaging, at 10 µM; SSMD: measured here: HSF1 foci SSMD mean; cell count: measured here: cell number; plate-normalised HSF1 focus index: stronger effect = lower value
[8] = MELAS cybrid and Rieske KO viability enhancers – cell-based, MELAS cybrids, Rieske KO mouse fibroblasts, CellTiter-Glo, primary screen (AID 1508586;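 active = mean z-score across replicates of 1.96 or higher in either the MELAS or the Rieske mutant cell line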;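 note: z relative to plate mean and SD of compound and empty wells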); details: low glucose
[9] = drug combination growth inhibition, ovarian cancer – cell-based, oncology-focused library, rucaparib conditional, profiling panel (AID 1508598); details: patient-derived ovarian cancer cells, CellTiter-Glo viability, 144 h, stronger effect = lower value
[10] = P. berghei load reduction in hepatocytes – cell-based, HepG2, luciferase luminescence, HepG2 viability, primary screen (AID 624349; in the data active = parasite load remaining mostly below about 12%, no sharp cut-off; inactive = mostly above about 10%;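 note: 100% = mean of DMSO negative control wells on the same plate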); details: P. berghei liver stage in HepG2, luciferase luminescence, concentration not given here; parasite load remaining: stronger effect = lower value; viability: measured here: HepG2 viability without parasites
[11] = viability loss in pontine glioma line – cell-based, SU-DIPG-IV, MIPE4.0, CellTiter-Glo, qHTS, dose response (AID 1347063; cut-off not given, nearly all actives have AC50 up to about 30 µM;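 note: compound exposure lasted 48 hours before the viability readout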); details: CellTiter-Glo ATP luminescence
[12] = stronger effect = lower value, cell number ratio, induced over uninduced
[13] = measured here: relative caspase fold change +Dox/-Dox
[14] = measured here: total cells with miR-34 induction, stronger effect = lower value
[15] = measured here: total cells without miR-34 induction

C[C@@H](C1CC[C@@]2(O)C3=CC(=O)[C@@H]4C[C@@H](O)[C@@H](O)C[C@]4(C)[C@H]3CC[C@]12C)[C@H](O)CCC(C)(C)O (stereo partly specified)
outcome [1]: inactive
outcome [2]: inactive
outcome [3]: inactive

Cn1cc(C2=C(c3cn(C4CCN(Cc5ccccn5)CC4)c4ccccc34)C(=O)NC2=O)c2ccccc21
outcome [4]: inactive
outcome [5]: inactive
fold change [6, 12]: 0.96 (inactive)
fold change [6, 13]: 1.18
cell count [6, 14]: 6030
cell count [6, 15]: 6280
SSMD [7]: 0.559
cell count [7]: 6710
plate-normalised HSF1 focus index [7]: 1.03 (inactive)
z-score ([8]; MELAS cybrid survival, CellTiter-Glo 48 h, stronger effect = higher value): -0.204 (inactive)
z-score ([8]; Rieske KO mouse fibroblast survival, CellTiter-Glo 72 h): -2.05
viability ([9]; at 0.000305 µM, OCI-C5x cells, with rucaparib 10 µM, 100% = cells with rucaparib alone): 118% (inactive)
viability ([9]; at 0.000305 µM, OCI-C5x cells, without rucaparib): 151% (inactive)
viability ([9]; at 0.000305 µM, OCI-P5x cells, with rucaparib 20 µM, 100% = cells with rucaparib alone): 108% (inactive)
viability ([9]; at 0.000305 µM, OCI-P5x cells, without rucaparib): 115% (inactive)
viability ([9]; at 0.00122 µM, OCI-C5x cells, with rucaparib 10 µM, 100% = cells with rucaparib alone): 136% (inactive)
viability ([9]; at 0.00122 µM, OCI-C5x cells, without rucaparib): 148% (inactive)
viability ([9]; at 0.00122 µM, OCI-P5x cells, with rucaparib 20 µM, 100% = cells with rucaparib alone): 113% (inactive)
viability ([9]; at 0.00122 µM, OCI-P5x cells, without rucaparib): 105% (inactive)
viability ([9]; at 0.00488 µM, OCI-C5x cells, with rucaparib 10 µM, 100% = cells with rucaparib alone): 127% (inactive)
viability ([9]; at 0.00488 µM, OCI-C5x cells, without rucaparib): 136% (inactive)
viability ([9]; at 0.00488 µM, OCI-P5x cells, with rucaparib 20 µM, 100% = cells with rucaparib alone): 109% (inactive)
viability ([9]; at 0.00488 µM, OCI-P5x cells, without rucaparib): 105% (inactive)
viability ([9]; at 0.0195 µM, OCI-C5x cells, with rucaparib 10 µM, 100% = cells with rucaparib alone): 138% (inactive)
viability ([9]; at 0.0195 µM, OCI-C5x cells, without rucaparib): 144% (inactive)
viability ([9]; at 0.0195 µM, OCI-P5x cells, with rucaparib 20 µM, 100% = cells with rucaparib alone): 106% (inactive)
viability ([9]; at 0.0195 µM, OCI-P5x cells, without rucaparib): 98.4% (active)
viability ([9]; at 0.0781 µM, OCI-C5x cells, with rucaparib 10 µM, 100% = cells with rucaparib alone): 127% (inactive)
viability ([9]; at 0.0781 µM, OCI-C5x cells, without rucaparib): 149% (inactive)
viability ([9]; at 0.0781 µM, OCI-P5x cells, with rucaparib 20 µM, 100% = cells with rucaparib alone): 119% (inactive)
viability ([9]; at 0.0781 µM, OCI-P5x cells, without rucaparib): 105% (inactive)
viability ([9]; at 0.313 µM, OCI-C5x cells, with rucaparib 10 µM, 100% = cells with rucaparib alone): 136% (inactive)
viability ([9]; at 0.313 µM, OCI-C5x cells, without rucaparib): 146% (inactive)
viability ([9]; at 0.313 µM, OCI-P5x cells, with rucaparib 20 µM, 100% = cells with rucaparib alone): 111% (inactive)
viability ([9]; at 0.313 µM, OCI-P5x cells, without rucaparib): 93.7% (active)
viability ([9]; at 1.25 µM, OCI-C5x cells, with rucaparib 10 µM, 100% = cells with rucaparib alone): 149% (inactive)
viability ([9]; at 1.25 µM, OCI-C5x cells, without rucaparib): 156% (inactive)
viability ([9]; at 1.25 µM, OCI-P5x cells, with rucaparib 20 µM, 100% = cells with rucaparib alone): 113% (inactive)
viability ([9]; at 1.25 µM, OCI-P5x cells, without rucaparib): 92.6% (active)
viability ([9]; at 5 µM, OCI-C5x cells, with rucaparib 10 µM, 100% = cells with rucaparib alone): 159% (inactive)
viability ([9]; at 5 µM, OCI-C5x cells, without rucaparib): 140% (inactive)
viability ([9]; at 5 µM, OCI-P5x cells, with rucaparib 20 µM, 100% = cells with rucaparib alone): 102% (inactive)
viability ([9]; at 5 µM, OCI-P5x cells, without rucaparib): 99.4% (active)

O=c1[nH]c2ccccc2n1C1CCN(Cc2ccc(-c3[nH]c4cc5ncnc5cc4nc3-c3ccccc3)cc2)CC1
parasite load remaining [10]: 45.5% (inactive)
viability [10]: 115%
AC50 [11]: 16.6 µM (active)
AC50 [2]: 23.5 µM (active)
AC50 [4]: 14.8 µM (active)

O=NN(O)N1CCC[C@H]1C(=O)O
fold change [6, 12]: 0.944 (inactive)
fold change [6, 13]: 1.07
cell count [6, 14]: 5740
cell count [6, 15]: 6080

O=C(NCCN1CCC2(CC1)C(=O)NCN2c1ccccc1)c1ccc2ccccc2c1
fold change [6, 12]: 0.966 (inactive)
fold change [6, 13]: 1.81
cell count [6, 14]: 5740
cell count [6, 15]: 5940

Cc1c(C(=O)Nc2cccc(C(F)(F)F)c2)cc(-c2ccccc2)n1CCCN1CCOCC1
AC50 [11]: 18.7 µM (active)
outcome [1]: inactive

CCCCCCC(=O)O[C@H]1CC[C@H]2[C@@H]3CC(=O)C4=CC(=O)CC[C@]4(C)[C@H]3CC[C@]12C
fold change ([6]; stronger effect = lower value): 0.899 (inactive)
fold change [6, 13]: 0.574
cell count [6, 14]: 5250
cell count [6, 15]: 5830

CCCCCCCC/C=C\CCCCCCCC(=O)Nc1ccccc1
fold change [6, 12]: 1.04 (inactive)
fold change [6, 13]: 0.81
cell count [6, 14]: 6190
cell count [6, 15]: 5950

c1cc(N2CCNCC2)c2cnccc2c1
fold change [6, 12]: 0.965 (inactive)
fold change [6, 13]: 0.639
cell count [6, 14]: 5540
cell count [6, 15]: 5740

CCCCCCC(C)(C)c1cc(OC)c2c(c1)OC(C)(C)[C@@H]1CC=C(C)C[C@@H]21
fold change ([6]; stronger effect = lower value): 1.09 (inactive)
fold change [6, 13]: 0.441
cell count [6, 14]: 6970
cell count [6, 15]: 6400

CCCCC/C=C\C/C=C\C/C=C\C/C=C\CCC(C)C(=O)NCCF (stereo unspecified)
fold change [6, 12]: 1.05 (inactive)
fold change [6, 13]: 1.21
cell count [6, 14]: 5220
cell count [6, 15]: 4990

c1cc2ccsc2c(N2CCNCC2)n1
fold change [6, 12]: 0.937 (inactive)
fold change [6, 13]: 0.656
cell count [6, 14]: 5170
cell count [6, 15]: 5520

c1cc(N2CCNCC2)c2cc[nH]c2c1
fold change [6, 12]: 0.865 (inactive)
fold change [6, 13]: 1.51
cell count [6, 14]: 4820
cell count [6, 15]: 5570

CCCCC/C=C\C/C=C\C/C=C\C/C=C\CCCC(=O)Nc1ccc2c(C)cc(=O)oc2c1
fold change [6, 12]: 0.937 (inactive)
fold change [6, 13]: 0.94
cell count [6, 14]: 5170
cell count [6, 15]: 5510

O[C@H]1[C@H]2[C@H](O)CCCN2C[C@H]1O
fold change ([6]; stronger effect = lower value): 0.852 (inactive)
fold change [6, 13]: 1.17
cell count [6, 14]: 5340
cell count [6, 15]: 6260

CCCCCCCCCC(=O)OC[C@H](COP(=O)([O-])OCC[N+](C)(C)C)OC(=O)CCCCCCCCC
fold change [6, 12]: 0.907 (inactive)
fold change [6, 13]: 0.797
cell count [6, 14]: 5320
cell count [6, 15]: 5860

CN=C(NS(=O)(=O)c1ccc(Cl)cc1)N1C[C@@H](c2ccccc2)C(c2ccc(Cl)cc2)=N1
fold change [6, 12]: 0.663 (active)
fold change [6, 13]: 0.468
cell count [6, 14]: 3940
cell count [6, 15]: 5940

CCCC[C@@H](C)[C@@H](OC(=O)C[C@@H](CC(=O)O)C(=O)O)[C@H](C[C@@H](C)C[C@H](O)CCCC[C@@H](O)C[C@H](O)[C@H](C)N)OC(=O)C[C@H](CC(=O)O)C(=O)O
fold change ([6]; stronger effect = lower value): 0.911 (inactive)
fold change [6, 13]: 1.82
cell count [6, 14]: 5520
cell count [6, 15]: 6060

c1cc2cc(N3CCNCC3)ccc2cn1
fold change [6, 12]: 0.956 (inactive)
fold change [6, 13]: 0.665
cell count [6, 14]: 5380
cell count [6, 15]: 5630

Cn1c2cccc(=O)c-2nc2ccccc21
fold change [6, 12]: 1.03 (inactive)
fold change [6, 13]: 0.698
cell count [6, 14]: 3390
cell count [6, 15]: 3310

CCCCCC(=O)N[C@H]1CCOC1=O
fold change [6, 12]: 0.883 (inactive)
fold change [6, 13]: 0.721
cell count [6, 14]: 5400
cell count [6, 15]: 6120
